# Inconclusive results are not listed. A number with no mark means an inactive call. Calls of active or inactive are those of the source. Calls come from the whole dose curve; as a rule, active = well fitted activation curve with a large enough effect in the repeat runs; inconclusive = weak or mixed curves; inactive = no such curve, though single readings can be large or run the other way.
# Biological target: Nuclear receptor subfamily 1 group I member 2 (Homo sapiens) (UniProt O75469)
# Test: CYP3A4 induction through human pregnane X receptor (PXR) by small molecules, qHTS assay (AID 1346984); note: nearly all actives have a fitted effect of over 40% in size
# Settings: DPX-2 HepG2 PXR, CYP3A4-luciferin luminescence, 24 h; series mostly up to 46.1 µM; activation: at the top concentration
# Source text: National Center for Advancing Translational Sciences [NCATS]
# NIH Chemical Genomics Center [NCGC]
# U.S. Environmental Protection Agency [EPA]
# National Institutes of Environmental Health Sciences [NIEHS]
# National Toxicology Program [NTP]
# The Pregnane X receptor (PXR), a ligand activated nuclear receptor plays a critical role in the regulation of genes involved in drug metabolism and transporters. Activation of PXR is responsible for unwanted adverse drug reactions. PXR binds xenobiotics and when compounds interact with PXR enhances the expression of CYP3A genes. Identifying the compounds with the potential for PXR activation and CYP3A4 induction can be of importance in improving the efficacy of drugs with less toxicity and avoiding drug-drug interactions.
# DPX-2 (Puracyp, Inc.) cell lines, used for screening against human PXR activation has HepG2 cells co-transfected with a PXR response element and a luciferase construct containing CYP3A4 promoter. Increase in luciferase activity can be used to identify the compounds that cause the induction of CYP3A4.
# DPX-2 cells were dispensed at 2,000 cells per well in 5uL of assay medium into white, solid-bottom 1536-well plates using a Multidrop Combi dispenser (Thermo Scientific). The assay plates were incubated at 37C for 5hr before transferring 23nL of test compounds dissolved in DMSO and positive control via Pintool station (Wako). The assay plates were incubated at 37C for 24hr. After 24hr compound treatment, 1uL of 3uM (final concentration) P450 substrate (P450-Glo CYP3A4 screening system with Luciferin-IPA, Promega) was added by a Flying Reagent Dispenser (FRD, Aurora Discovery). The assay plates were incubated for 3hr at 37C. Then 5ul One-Glo assay reagent (Promega) was added to each plate by an FRD and following 30 min incubation at room temperature, luciferase activity was quantified on a ViewLux plate reader (Perkin Elmer).
# % is set by controls: 0 for no effect and ±100 for the full control effect.
Structure (SMILES),activation,outcome
O=C(O)c1cc(O)c(O)c(O)c1,-5.71%,
C#CCN(C)Cc1ccccc1,-3.01% [at 20.6 µM],
O=c1[nH]c(=O)n([C@H]2CCCO2)cc1F,-2.36%,
O=c1[nH]c(=O)n([C@H]2C[C@H](O)[C@@H](CO)O2)cc1Br,3.03%,
CC(=O)OCC(=O)[C@@]12N=C(C)O[C@@H]1C[C@H]1[C@@H]3CCC4=CC(=O)C=C[C@]4(C)[C@H]3[C@@H](O)C[C@@]12C,3.93%,
CC1=CCC2CC1C2(C)C (centres undefined),3.45%,
O=C(O)[C@H](O)[C@@H](O)[C@H](O)[C@H](O)CO,,inactive
OC[C@H]1O[C@@](CO)(O[C@H]2O[C@H](CO)[C@@H](O)[C@H](O)[C@H]2O)[C@@H](O)[C@@H]1O,-8.68%,
CC(=O)Nc1cccc(O)c1,4.08%,
CC(=O)Nc1ccccc1,-4.04%,
OCCOCCOCCO,5.75%,
CCCCCC(N)=O,-3.14%,
C=CCNC(N)=S,-0.0562%,
CC(c1cc2ccccc2s1)N(O)C(N)=O (centres undefined),9.97%,

# Source: PubChem BioAssay (Tox21)
